Data reported in PubChem BioAssay (NCI).
This is part of a sample that, as a whole, favours compounds with a hit. Of some 83,000 tested, about 20% had one in any assay.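 Cell lines were cultured in 96-well plates, exposed to a single compound concentration, and assessed for percent growth 48 hours later.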 Unmarked numbers belong to inactive results. Activity calls are given as the source filed them. Rule for the calls: active = growth percent below 10; inactive = the rest.

Legend:
Test in all cases: NCI-60 one-dose screen, 48 h (100 = growth as untreated, 0 = no growth, -100 = all killed)
[1] = test system: DU-145 prostate; settings: 10 µM unless noted
[2] = test system: K-562 leukemia; settings: 10 µM unless noted
[3] = test system: MALME-3M melanoma; settings: 10 µM unless noted
[4] = test system: MDA-MB-231 breast; settings: 10 µM unless noted
[5] = test system: RXF 393 renal; settings: 10 µM unless noted
[6] = test system: SF-268 CNS; settings: 10 µM unless noted
[7] = test system: SF-295 CNS; settings: 10 µM unless noted
[8] = test system: SF-539 CNS; settings: 10 µM unless noted
[9] = test system: UACC-257 melanoma; settings: 10 µM
[10] = test system: M14 melanoma; settings: 10 µM unless noted
[11] = test system: HCT-15 colon; settings: 10 µM unless noted
[12] = test system: HT29 colon; settings: 10 µM unless noted
[13] = test system: SNB-19 CNS; settings: 10 µM unless noted
[14] = test system: U251 CNS; settings: 10 µM unless noted
[15] = test system: PC-3 prostate; settings: 10 µM unless noted
[16] = test system: UACC-62 melanoma; settings: 10 µM unless noted
[17] = test system: LOX IMVI melanoma; settings: 10 µM unless noted
[18] = test system: SK-MEL-28 melanoma; settings: 10 µM unless noted
[19] = test system: SNB-75 CNS; settings: 10 µM unless noted
[20] = test system: SK-MEL-5 melanoma; settings: 10 µM unless noted

Compound | growth [1] | growth [2] | growth [3] | growth [4] | growth [5] | growth [6] | growth [7] | growth [8] | growth [9] | growth [10] | growth [11] | growth [12] | growth [13] | growth [14] | growth [15] | growth [16] | growth [17] | growth [18] | growth [19] | growth [20]
Oc1ccc(CSc2nnc(-c3ccccc3)n2-c2ccccc2)c2cccnc12 | 21.3% | 11.2% | 12.2% | 31% | -4.02% (active) | 17.2% | 0.953% (active) | 0.484% (active) | 3.18% (active) | -10.6% (active) | 13.6% | 52.4% | 12.6% | 12.8% | 23% | -34.1% (active) | 5.5% (active) | 17.7% |  | 
CS(=O)(=O)c1ccc(-c2nn(-c3ccccc3)cc2/C=N/NC(=O)c2ccncc2)cc1 | 88.8% | 62.5% | 95.5% | 104% | 78.2% | 101% | 102% | 101% | 96.7% |  | 69.5% | 101% | 96.5% | 105% | 98.2% | 82.4% | 101% | 105% | 89% | 105%
O=C(COc1cccc2cccnc12)Nc1ccc(C(=O)/C=C/c2ccc(Cl)cc2)cc1 | 88.7% | 47.4% | 108% | 93.4% | 92.5% | 93.7% | 91.6% | 93.5% | 99.8% | 99.5% |  | 86.5% | 87.2% | 92.2% | 89.2% | 72.6% | 47.5% | 101% | 96% | 83.7%
Cc1ccc(S(=O)(=O)N/N=C/c2cn(-c3ccc(F)cc3)nc2-c2ccc(S(C)(=O)=O)cc2)cc1 | 114% | 102% | 71% | 104% | 117% | 104% | 103% | 97.7% | 99.3% |  | 99.4% | 105% | 97.1% | 101% | 95.4% | 91.6% | 100% | 106% | 110% | 102%
O=C1c2c(c3c4cc(Br)ccc4[nH]c3c3ccc4ccccc4c23)C(=O)N1CCN1CCCCC1 | 22.9% | -50.3% (active) | 68.1% | 77.7% | 59.5% | 38.4% | 23.7% | 38.7% | 93% | 20% |  | 10.3% | 37.7% | -10.9% (active) | 65% | 59.5% |  | 93.5% | 49.6% | 68.3%
C#C[C@]1(O)CC[C@H]2[C@@H]3CC=C4c5sc(C6CCOCC6)nc5CC[C@]4(C)[C@H]3CC[C@@]21C | 97.9% | 13.2% | 88.8% | 73.9% | 4.95% (active) | 91.2% | 37.8% | 56.5% | 78.3% | 59.8% |  | 44.2% | 86.1% | 57.6% | 63.2% | 64.7% | 65.8% | 56.5% | 78.9% | 85.2%
O=C(NCCCCCCNC(=O)c1c2c(nc3ccccc13)-c1cccnc1SC2)c1c2c(nc3ccccc13)-c1cccnc1SC2 | 104% | 73.4% | -16.5% (active) | 59.3% | 73.4% | 77.7% | 94.7% | 86.8% | 17.1% | 30.8% |  | 53.7% | 66.5% | 77.6% | 81% | 12.2% | 78.6% | 27.7% | 62.9% | 84.3%
O=C(Nc1ccc(F)cc1)c1cc(-c2ccc(F)cc2F)ccc1O | 16% | 15.4% | -10.5% (active) | 17.6% | -21.1% (active) | 14.8% | 25% | 15.6% | -20.7% (active) |  | 11.4% | 101% | 8.06% (active) | 6.63% (active) | 5.81% (active) | 5.12% (active) | 4.96% (active) | 21.9% | 7.01% (active) | -63.9% (active)
O=C(NCCCNc1cc(-c2cn(-c3ccccc3)nc2-c2cccc(O)c2)ccn1)Nc1cccc(C(F)(F)F)c1 | 66.9% | 13.3% | 17.7% | 18.6% | -14% (active) | 38.6% | -15.3% (active) | 27.5% | 21.1% |  | -25.3% (active) | 9.99% (active) | 42.8% | 33.5% | 27.1% | 19.9% | 8.34% (active) | -12.1% (active) | 45% | 37.8%
Cc1nn(-c2ccccc2)cc1/C=N/Nc1nc(Nc2ccccc2)nc(Nc2ccc(S(N)(=O)=O)cc2)n1 | 9.14% (active) | 9.56% (active) | -25.6% (active) | -20.8% (active) | -20.4% (active) | -7.97% (active) | 10.7% | -71.1% (active) | 55.3% |  | 7.54% (active) | 5.91% (active) | 7.01% (active) | -22.3% (active) | 1.45% (active) | -27.8% (active) | -25.7% (active) | -13.9% (active) | 44.8% | -44.3% (active)
O=C(CSc1nnc(-c2ccc(Cl)cc2)n1-c1ccccc1)Nc1ccc(F)cc1 | 93% | 92.4% | 80.1% | 49.4% | 82.9% | 79.7% | 65.5% | 60% | 98.8% |  | 94.6% | 87% | 59.7% | 6.66% (active) | 99.9% | 82.4% | 49.2% | 95.8% | 117% | 96.4%
COc1ccc([C@H]2c3[nH]c4ccccc4c3C[C@@H]3C(=O)N(C4CCN(Cc5ccccc5)CC4)CC(=O)N23)c(OC)c1 | 86.3% | 28.8% | 97.1% | 77.7% | 41.9% | 63% | 94.6% | 81.7% | 94.5% |  | 48.3% | 43.1% | 83.1% | 75.8% | 48.1% | 87.2% | 58.7% | 85.1% | 83.1% | 73.7%
NS(=O)(=O)c1ccc(Nc2nc(N/N=C/c3ccc(C(F)(F)F)cc3)nc(Nc3ccccc3)n2)cc1 | 39.3% | 17.5% | 22.4% | 26.1% | -39.5% (active) | 50.4% | 4.66% (active) | 23.8% | 39.6% |  | 31.3% | 11.4% | 33.8% | 18.6% | 14.4% | 14.9% | 9.92% (active) | 27.2% | 42% | 34.5%
O=S(=O)(NCCCNc1nccc(-n2cnc3ccccc32)n1)c1ccc(F)cc1 | 87.2% | 37.2% | 86.1% | 74.4% | 163% | 86.3% | 70.6% | 86.2% | 66.2% |  | 82.8% | 92.8% | 92.6% | 93.8% | 69.3% | 61.6% | 74% | 97.9% | 82.5% | 2.63% (active)
Cc1ccc(-n2cc(/C=C/C(=O)c3ccc(S(C)(=O)=O)cc3)c(-c3ccc(S(C)(=O)=O)cc3)n2)cc1 | 104% | 27% | 50.3% | 86.5% | 97.9% | 104% | 97.2% | 88.8% | 100% |  | 37.6% | 70.5% | 89.8% | 95.6% | 86.6% | 78.1% | 74.5% | 92.9% | 102% | 94.4%
O=c1oc2ccc(-c3ccc(F)cc3F)cc2c(=O)n1-c1ccc(F)c(F)c1 | 17.5% | 10.8% | -14.6% (active) | 7.85% (active) | -28.4% (active) | 13.7% | -12.6% (active) | 11.9% | -14.9% (active) |  | 3.09% (active) | 88.8% | 12.2% | 11.9% | 13.3% | -12.8% (active) | 17.8% | 19.9% | 14.9% | -77.4% (active)
O=C(/C=C/c1cccc(O)c1)c1ccc(O)cc1 | 15.8% | 23.2% | 106% | 89.3% | 94.8% | 89.9% | 98.2% | 43.3% | 95.3% |  | 49.6% | 80.7% | 74.9% | 43.3% | 65.3% | 80% | 32.2% | 101% | 103% | 96.9%
CCN(CC)c1ccc2cc(C(=O)NCCOCCOCCOCCn3cc(CCC(=O)Nc4ccc(C(=O)c5ccc(NC(=O)OC(C)(C)C)cc5)cc4)nn3)c(=O)oc2c1 | 61.8% | 38.3% | 83.9% | 53.7% | 69.8% | 65% | 43.3% | 79.5% | 63.1% |  | 72.7% | 77.9% | 75.7% | 69.8% | 39.4% | 32.1% | 26.7% | 82.6% | 94.6% | -17.2% (active)
NC(=O)c1c(NC(=O)c2cccc(C(F)(F)F)c2F)sc2c1CCC(=O)C2 | 89.1% | 13.4% | 19.4% | 12.9% | -5.49% (active) | 21.6% | 40% | 0.149% (active) | 12.9% |  | 7.63% (active) | 8.55% (active) | 18% | 15.9% | 17.9% | 11.1% | 19.2% | 33.9% | 40.2% | -3.83% (active)
CNC(=O)c1cc(N2CCc3cc(NC(=O)Nc4ccc(Cl)c(Cl)c4)ccc32)ccn1 | 97.1% | 78.2% | 68.3% | 90.9% | -2.71% (active) | 104% | 71.9% | 55.7% | 79.8% |  | 63% | 82.1% | 81.4% | 70% | 65.2% | 78.9% | 86.9% | 86.5% | 87.9% | 74.5%
Cc1ccc(NC(=O)c2ccc(CN3CCN(C)CC3)c(I)c2)cc1Oc1ccc(-c2[nH]nc3ncnc(N)c23)cc1 | 99.6% | 1.61% (active) | -72.7% (active) | 39.3% | 44.9% | 90.3% | 78.4% | 67.5% | -46.4% (active) |  | -54.1% (active) | -71.1% (active) | 96.5% | -59.8% (active) | 75.2% | 85% | -86.5% (active) | -84.6% (active) | 100% | 62.6%
O=C1CC2(CCOCC2)Oc2ncccc21 | 97.7% | 4.49% (active) | -31.6% (active) | 8.5% (active) | 92.8% | 65.2% | 109% | 27.7% | 79.2% |  | -62.6% (active) | 49.8% | 51.4% | 22.3% | 88.7% | 61.1% | -78.7% (active) | -22.3% (active) | 115% | 100%
